A short description of assay [1]: KB-8-5-11 P-gp reporter qHTS against the NCATS DSHEA and TCM libraries (AID 1919977). Note: 0% is about no effect. In short, it runs like this:
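P-gp-overexpressing KB-8-5-11 cells (500/well) were plated in colchicine-free DMEM with 10% FBS, attached ~4 h, then exposed to substance titrations for ~72 h at 37C. Viability was read by CellTiter-Glo luminescence.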

A short description of assay [2]: qHTS profiling for inhibitors of Plasmodium falciparum proliferation (AID 504749).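 For activity, negative = inhibition: 0% = DMSO vehicle and full inhibition = artemisinin control.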 Note: nearly all actives have a fitted effect of over 60% in size. Note: potency is the fitted concentration of half-maximal effect. The note with it: P. falciparum in erythrocytes, SYBR Green DNA, 72 h. In short, it runs like this:
(§1)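 Quantitative HTS: compounds pinned into medium, infected erythrocytes added (0.3% parasitemia, 2.5% hematocrit), 72 h culture at 37 C under 5% CO2. Saponin/Triton lysis with SYBR Green I, overnight RT, then fluorescence read.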
(In general: Quantitative high-throughput screening tests each substance at several concentrations.)

The test system of the next assay is 3D7. The assay is described as above. The settings on record: P. falciparum in erythrocytes, SYBR Green DNA, 72 h; series mostly up to 28.7 µM. In short, it runs like this:
as §1

In the next assay the test system is 7G8. The assay is described as above. The note with it: P. falciparum in erythrocytes, SYBR Green DNA, 72 h; series mostly up to 28.7 µM. In short, it runs like this:
as §1

The subject of the next assay is AA1029. Described as above. The settings on record: P. falciparum in erythrocytes, SYBR Green DNA, 72 h; series mostly up to 28.7 µM. In short, it runs like this: as §1
The nature of assay [3]: qHTS drug screen for cell cycle checkpoint inhibitors in PARPi-resistant BRCA-mutant ovarian cancer cell lines. (AID 1963452; calls by dose curve). The note with it: PEO1/OlaR viability, CellTiter-Glo luminescence, 96 h, stronger effect = lower value. In short, it runs like this: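 PEO1, PEO4 and PEO1/OlaR ovarian cancer cells, 600 per well, exposed 96 h at 37C to a dilution series. Viability read by CellTiter-Glo luminescence, normalized to DMSO and empty wells; activity summarized as Z-AUC.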

[4] abbreviates: at 28.7 µM (top of the series), parasite line A.
[5] abbreviates: at 28.7 µM (top of the series), parasite line B.
Where [6] appears, read: at 12.8 µM (top of the series), parasite line A.
Where [7] appears, read: at 12.8 µM (top of the series), parasite line B.

Inconclusive results are not listed. Active and inactive are the calls of the source. Unless noted, calls come from the whole dose curve; as a rule, active = well fitted curve in the direction sought with a large enough effect; inconclusive = small, poorly fitted or top-dose-only effect, or another doubt; inactive = no such curve, though single readings can be large; an effect the other way counts as inactive or inconclusive.

`NC(=O)c1cnccn1`: in assay [1], the result was inactive.
For `O=C(O)c1cc(O)c(O)c(O)c1`, the compound was called inactive in assay [1].
As for `CC12CCC(CC1)C(C)(C)O2`, the outcome in assay [1] was inactive.
On to `COP(=S)(OC)Oc1ccc(S(=O)(=O)N(C)C)cc1`, for which the activity, negative = inhibition in assay [2] (setting [4]) was 14.2% (inactive); in assay [2] (setting [5]) it was 1.31% (inactive). Moreover, the Potency entry in the assay on 3D7, in the assay with 7G8 and in the assay with AA1029 was “inactive” each time.
`COC1CC(=C(c2cccs2)c2cccs2)C[N+](C)(C)C1` (stereo not given): the Potency is 3.98 µM (active) in assay [2] (parasite line A); 4.47 µM (active) in assay [2] (parasite line B); 11.2 µM (active) in the assay on 3D7; 10 µM (active) in the assay on 7G8; 12.6 µM (active) in the assay on AA1029.
Regarding `Cc1ncsc1CCCl`, the figures for the activity, negative = inhibition in assay [2] (setting [4]) and in assay [2] (setting [5]) were 12% (inactive) and 0.0082% (inactive), respectively. Also, the Potency result in the assay on 3D7, in the assay on 7G8 and in the assay on AA1029 was “inactive” throughout.
In the case of `Clc1ccc2c(c1)C(c1ccccc1)=NCc1nncn1-2`, the activity, negative = inhibition in assay [2] (setting [4]) was -1.68% (inactive); in assay [2] (setting [5]) it was 10.3% (inactive). Moreover, the Potency result with 3D7, in the assay with 7G8 and with AA1029 was “inactive” throughout.
`CCC1(CC)C(=O)C=CNC1=O`: the activity, negative = inhibition in assay [2] (setting [4]) is 10.7% (inactive); in assay [2] (setting [5]), 6.45% (inactive). The Potency entry in the assay with 3D7, in the assay with 7G8 and with AA1029 was “inactive” each time.
`CC(C)NC(C)C`: the activity, negative = inhibition in assay [2] (setting [4]) was 6.47% (inactive); in assay [2] (setting [5]), 12.2% (inactive). The Potency entry in the assay on 3D7, with 7G8 and in the assay with AA1029 was “inactive” throughout.
With `Oc1ccc(Cl)cc1`, the activity, negative = inhibition in assay [2] (setting [4]) is 0.659% (inactive); in assay [2] (setting [5]), -12.9% (inactive). In addition, the Potency entry in the assay with 3D7, in the assay with 7G8 and in the assay with AA1029 was “inactive” in each case.
With `O=c1[nH]oc2c1CCNC2`, the activity, negative = inhibition in assay [2] (setting [4]) was 3.02% (inactive); in assay [2] (setting [5]), 15.3% (inactive). Further, the Potency result in the assay on 3D7, in the assay on 7G8 and with AA1029 was “inactive” in each case.
For the compound `NCCc1ccc(O)cc1`, the activity, negative = inhibition in assay [2] (setting [4]) is 8.86% (inactive); in assay [2] (setting [5]), 7.85% (inactive). Besides, the Potency result with 3D7, with 7G8 and in the assay on AA1029 was “inactive” throughout.
On to `CCCCCCC(=O)CCCCCC/C=C/C[C@@H](O)[C@H](O)[C@@](N)(CO)C(=O)O`, for which the activity, negative = inhibition in assay [2] (setting [4]) was 16.1% (inactive); in assay [2] (setting [5]), 7.92% (inactive). In addition, the Potency entry in the assay on 3D7, in the assay with 7G8 and with AA1029 was “inactive” each time.
As for `O=C(Nc1ccc(Br)cc1)c1cc(Br)cc(Br)c1O`, the values for the activity, negative = inhibition in assay [2] (setting [4]) and in assay [2] (setting [5]) were 6.84% (inactive) and 4.1% (inactive), respectively. The Potency result in the assay on 3D7, in the assay on 7G8 and with AA1029 was “inactive” in each case.
Consider `CN1C[C@H](C(=O)N[C@]2(C)O[C@@]3(O)[C@@H]4CCCN4C(=O)[C@H](Cc4ccccc4)N3C2=O)C=C2c3cccc4[nH]cc(c34)C[C@H]21`, for which the Potency in assay [2] (parasite line A) was 1.41 µM (active); in assay [2] (parasite line B) it was 1.58 µM (active); in the assay with 3D7, 0.891 µM (active); in the assay with 7G8, 0.0794 µM (active); in the assay with AA1029 it was 1 µM (active).
As for `O=C1Nc2ccc(Cl)cc2C(c2ccccc2Cl)=NC1O` (stereo not given), the activity, negative = inhibition in assay [2] (setting [4]) is 2.17% (inactive); in assay [2] (setting [5]) it was -14% (inactive). The Potency result in the assay on 3D7, in the assay on 7G8 and in the assay with AA1029 was “inactive” in each case.
Consider `CCCCCCCCCC(=O)O[C@H]1CC[C@H]2[C@@H]3CCC4=CC(=O)CC[C@@H]4[C@H]3CC[C@]12C`, for which the results for the activity, negative = inhibition in assay [2] (setting [4]) and in assay [2] (setting [5]) were 6.57% (inactive) and 11.7% (inactive), respectively. Further, the Potency entry with 3D7, in the assay with 7G8 and with AA1029 was “inactive” each time.
On to `COc1ccc2c(c1)C13CCCC[C@@H]1C(C2)N(C)CC3` (stereo not given in full), for which the activity, negative = inhibition in assay [2] (setting [4]) is 4.6% (inactive); in assay [2] (setting [5]), -5.63% (inactive). Moreover, the Potency result with 3D7 was “inactive”. Further, the Potency in the assay with 7G8 was 4.47 µM (active).
`CC(C)(C)NCC(O)c1cc(Cl)c(N)c(C(F)(F)F)c1` (stereo not given): the Potency is 14.1 µM (active) in assay [2] (parasite line A), 4.47 µM (active) in assay [2] (parasite line B), 4.47 µM (active) in the assay with 7G8 and 7.94 µM (active) in the assay on AA1029. In the assay with 3D7, the Potency result was “inactive”.
With `CCC1(c2ccccc2)C(=O)N(COC)C(=O)N(COC)C1=O`, the activity, negative = inhibition was 4.41% (inactive) in assay [2] (setting [4]) and 7.29% (inactive) in assay [2] (setting [5]). Moreover, the Potency result with 3D7, with 7G8 and in the assay on AA1029 was “inactive” in each case.
Consider `CCOP(=S)(OCC)Oc1ccc2c(C)c(Cl)c(=O)oc2c1`, for which the activity, negative = inhibition in assay [2] (setting [5]) was -25.9% (inactive).
`CN1CCC(O)(c2ccc(F)cc2)C(C(=O)c2ccc(F)cc2)C1` (stereo not given): the activity, negative = inhibition is -7.61% (inactive) in assay [2] (setting [4]) and -4.09% (inactive) in assay [2] (setting [5]). In addition, the Potency result with 3D7, with 7G8 and in the assay on AA1029 was “inactive” in each case.
In the case of `CN1C(=O)CC(=O)N(c2ccccc2)c2cc(Cl)ccc21`, the activity, negative = inhibition was 1.1% (inactive) in assay [2] (setting [4]) and -1.48% (inactive) in assay [2] (setting [5]). The Potency result in the assay on 3D7, in the assay with 7G8 and with AA1029 was “inactive” each time.
On to `COP(=S)(OC)SCN1C(=O)c2ccccc2C1=O`, for which the activity, negative = inhibition was 6.4% (inactive) in assay [2] (setting [4]) and 1.71% (inactive) in assay [2] (setting [5]). In addition, the Potency result in the assay with 3D7, in the assay with 7G8 and in the assay with AA1029 was “inactive” in each case.
For `C[C@]12Cc3cn[nH]c3C[C@@H]1CC[C@@H]1[C@@H]2CC[C@@]2(C)[C@H]1CC[C@]2(C)O`, the Z-AUC in assay [3] is 1.25 (inactive); in assay [3] (measured here: PEO1 parental Z-AUC), 0.915; in assay [3] (measured here: PEO4 Z-AUC) it was 1.64.
For the compound `Nc1nc(N)nc(NC2CC2)n1`, the results for the activity, negative = inhibition in assay [2] (setting [4]) and in assay [2] (setting [5]) were -13.5% (inactive) and 1.17% (inactive), respectively. Besides, the Potency entry in the assay with 3D7, in the assay with 7G8 and in the assay with AA1029 was “inactive” in each case.
Turning to `CNC(C)(C)Cc1ccccc1`, the activity, negative = inhibition in assay [2] (setting [6]) is 5.96% (inactive); in assay [2] (setting [7]) it was 5.61% (inactive). The Potency entry with 3D7, with 7G8 and in the assay with AA1029 was “inactive” in each case.
Consider `COc1c2c(cc3c1OCO3)CCN(C)C2`, for which the figures for the activity, negative = inhibition in assay [2] (setting [6]) and in assay [2] (setting [7]) were 4.79% (inactive) and 6.97% (inactive), respectively. The Potency result with 3D7, with 7G8 and in the assay with AA1029 was “inactive” throughout.
Regarding `Nc1ccccc1C(=O)O`, the activity, negative = inhibition in assay [2] (setting [4]) is 15.6% (inactive); in assay [2] (setting [5]), 4.96% (inactive). For the same compound, the Potency entry in the assay on 3D7, in the assay on 7G8 and in the assay with AA1029 was “inactive” in each case.
For the compound `O=C(N/N=C/c1ccc([N+](=O)[O-])o1)c1cc([N+](=O)[O-])cc([N+](=O)[O-])c1O`, the Potency is 0.447 µM (active) in assay [2] (parasite line A), 0.0708 µM (active) in assay [2] (parasite line B), 0.891 µM (active) with 3D7 and 0.1 µM (active) in the assay on AA1029. Besides, in the assay with 7G8, the Potency entry is “inactive”.
For `O=c1oc2ccccc2c(O)c1Cc1c(O)c2ccccc2oc1=O`, the activity, negative = inhibition in assay [2] (setting [6]) was 7.78% (inactive); in assay [2] (setting [7]) it was 2.51% (inactive). For the same compound, the Potency result in the assay with 3D7, in the assay on 7G8 and in the assay on AA1029 was “inactive” throughout.
`CCCCC/C=C\C/C=C\C/C=C\C/C=C\CCCC(=O)NCC(=O)O`: the activity, negative = inhibition in assay [2] (at 2.67 µM (top of the series), parasite line A) is -21.1% (inactive); in assay [2] (at 2.67 µM (top of the series), parasite line B) it was 4.55% (inactive); in the assay with 3D7 it was -0.415% [at 2.67 µM] (inactive); in the assay with 7G8, -4.42% [at 2.67 µM] (inactive); in the assay on AA1029, -5.7% [at 2.67 µM] (inactive).
With `NC(=O)CS(=O)C(c1ccccc1)c1ccccc1` (stereo not given), the activity, negative = inhibition in assay [2] (setting [4]) was 11.3% (inactive); in assay [2] (setting [5]), 9.97% (inactive). Further, the Potency result in the assay on 3D7 and in the assay with AA1029 was “inactive” each time.
On to `C=CCN1C[C@H](C)N([C@H](c2ccc(C(=O)N(CC)CC)cc2)c2cccc(OC)c2)C[C@H]1C`, for which the Potency was 10 µM (active) in assay [2] (parasite line A) and 5.01 µM (active) in the assay on 7G8.
For `C[C@]12CC[C@@H]3c4ccc(OC(=O)N(CCCl)CCCl)cc4CC[C@H]3[C@@H]1CC[C@@H]2O`, the figures for the activity, negative = inhibition in assay [2] (setting [4]) and in assay [2] (setting [5]) were 15.2% (inactive) and 2.03% (inactive), respectively. Also, the Potency entry with 3D7, in the assay on 7G8 and with AA1029 was “inactive” throughout.
`CC(C)(C)NCC(O)c1ccccc1Cl` (stereo not given): in assay [2] (setting [4]), the activity, negative = inhibition is -1.78% (inactive). Moreover, the Potency entry in the assay on 3D7 is “inactive”. The Potency in the assay with 7G8 was 11.2 µM (active).
